Experimental findings from PubChem BioAssay are described below.

Molecules are shown by their SMILES. Calls of active or inactive are those of the source.

A short description of assay [1]: small molecules captured by biotinylated probe aFSTL3 – biochemical, small-molecule microarray, fluorescence 635/667, stem cell growth factor project, primary screen (AID 1064).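 Note: measures binding of the biotinylated anti-FSTL3 antibody to printed compounds.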 Particulars: higher = more signal.
Assay [2] in a line: binders from COS7 lysate, DM2A8 probe, primary screen, torsin A project, cell lysate, small-molecule microarray, fluorescence 635/667 (AID 1065). Particulars: higher = more signal, COS7 lysate expressing mutant human TOR1A.
The nature of assay [3]: small molecules captured by biotinylated probe aFGF2 – biochemical, small-molecule microarray, fluorescence 635/667, stem cell growth factor project, primary screen (AID 1067).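 Note: measures binding of biotinylated aFGF2 protein to printed compounds on slides; z-score merges feature fluorescence and signal-to-noise across triplicate slides.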 Particulars: higher = more signal.
Assay [4] is described as follows: small molecules captured by biotinylated probe aFGF10 – biochemical, small-molecule microarray, fluorescence 635/667, stem cell growth factor project, primary screen (AID 1071).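 Note: score merges 667 nm spot intensity and signal to noise from triplicate slides.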 Particulars: higher = more signal.
For assay [5], the target named is Neurogenic locus notch homolog protein 2 (Homo sapiens) (UniProt Q04721). Briefly: small molecules binding Notch2 protein – biochemical, small-molecule microarray, 635 nm fluorescence, stem cell growth factors, primary screen (AID 1073). Particulars: higher = more signal.
Chain of Neurogenic locus notch homolog protein 2 (Homo sapiens) (Q04721 whole entry, looked up, canonical isoform): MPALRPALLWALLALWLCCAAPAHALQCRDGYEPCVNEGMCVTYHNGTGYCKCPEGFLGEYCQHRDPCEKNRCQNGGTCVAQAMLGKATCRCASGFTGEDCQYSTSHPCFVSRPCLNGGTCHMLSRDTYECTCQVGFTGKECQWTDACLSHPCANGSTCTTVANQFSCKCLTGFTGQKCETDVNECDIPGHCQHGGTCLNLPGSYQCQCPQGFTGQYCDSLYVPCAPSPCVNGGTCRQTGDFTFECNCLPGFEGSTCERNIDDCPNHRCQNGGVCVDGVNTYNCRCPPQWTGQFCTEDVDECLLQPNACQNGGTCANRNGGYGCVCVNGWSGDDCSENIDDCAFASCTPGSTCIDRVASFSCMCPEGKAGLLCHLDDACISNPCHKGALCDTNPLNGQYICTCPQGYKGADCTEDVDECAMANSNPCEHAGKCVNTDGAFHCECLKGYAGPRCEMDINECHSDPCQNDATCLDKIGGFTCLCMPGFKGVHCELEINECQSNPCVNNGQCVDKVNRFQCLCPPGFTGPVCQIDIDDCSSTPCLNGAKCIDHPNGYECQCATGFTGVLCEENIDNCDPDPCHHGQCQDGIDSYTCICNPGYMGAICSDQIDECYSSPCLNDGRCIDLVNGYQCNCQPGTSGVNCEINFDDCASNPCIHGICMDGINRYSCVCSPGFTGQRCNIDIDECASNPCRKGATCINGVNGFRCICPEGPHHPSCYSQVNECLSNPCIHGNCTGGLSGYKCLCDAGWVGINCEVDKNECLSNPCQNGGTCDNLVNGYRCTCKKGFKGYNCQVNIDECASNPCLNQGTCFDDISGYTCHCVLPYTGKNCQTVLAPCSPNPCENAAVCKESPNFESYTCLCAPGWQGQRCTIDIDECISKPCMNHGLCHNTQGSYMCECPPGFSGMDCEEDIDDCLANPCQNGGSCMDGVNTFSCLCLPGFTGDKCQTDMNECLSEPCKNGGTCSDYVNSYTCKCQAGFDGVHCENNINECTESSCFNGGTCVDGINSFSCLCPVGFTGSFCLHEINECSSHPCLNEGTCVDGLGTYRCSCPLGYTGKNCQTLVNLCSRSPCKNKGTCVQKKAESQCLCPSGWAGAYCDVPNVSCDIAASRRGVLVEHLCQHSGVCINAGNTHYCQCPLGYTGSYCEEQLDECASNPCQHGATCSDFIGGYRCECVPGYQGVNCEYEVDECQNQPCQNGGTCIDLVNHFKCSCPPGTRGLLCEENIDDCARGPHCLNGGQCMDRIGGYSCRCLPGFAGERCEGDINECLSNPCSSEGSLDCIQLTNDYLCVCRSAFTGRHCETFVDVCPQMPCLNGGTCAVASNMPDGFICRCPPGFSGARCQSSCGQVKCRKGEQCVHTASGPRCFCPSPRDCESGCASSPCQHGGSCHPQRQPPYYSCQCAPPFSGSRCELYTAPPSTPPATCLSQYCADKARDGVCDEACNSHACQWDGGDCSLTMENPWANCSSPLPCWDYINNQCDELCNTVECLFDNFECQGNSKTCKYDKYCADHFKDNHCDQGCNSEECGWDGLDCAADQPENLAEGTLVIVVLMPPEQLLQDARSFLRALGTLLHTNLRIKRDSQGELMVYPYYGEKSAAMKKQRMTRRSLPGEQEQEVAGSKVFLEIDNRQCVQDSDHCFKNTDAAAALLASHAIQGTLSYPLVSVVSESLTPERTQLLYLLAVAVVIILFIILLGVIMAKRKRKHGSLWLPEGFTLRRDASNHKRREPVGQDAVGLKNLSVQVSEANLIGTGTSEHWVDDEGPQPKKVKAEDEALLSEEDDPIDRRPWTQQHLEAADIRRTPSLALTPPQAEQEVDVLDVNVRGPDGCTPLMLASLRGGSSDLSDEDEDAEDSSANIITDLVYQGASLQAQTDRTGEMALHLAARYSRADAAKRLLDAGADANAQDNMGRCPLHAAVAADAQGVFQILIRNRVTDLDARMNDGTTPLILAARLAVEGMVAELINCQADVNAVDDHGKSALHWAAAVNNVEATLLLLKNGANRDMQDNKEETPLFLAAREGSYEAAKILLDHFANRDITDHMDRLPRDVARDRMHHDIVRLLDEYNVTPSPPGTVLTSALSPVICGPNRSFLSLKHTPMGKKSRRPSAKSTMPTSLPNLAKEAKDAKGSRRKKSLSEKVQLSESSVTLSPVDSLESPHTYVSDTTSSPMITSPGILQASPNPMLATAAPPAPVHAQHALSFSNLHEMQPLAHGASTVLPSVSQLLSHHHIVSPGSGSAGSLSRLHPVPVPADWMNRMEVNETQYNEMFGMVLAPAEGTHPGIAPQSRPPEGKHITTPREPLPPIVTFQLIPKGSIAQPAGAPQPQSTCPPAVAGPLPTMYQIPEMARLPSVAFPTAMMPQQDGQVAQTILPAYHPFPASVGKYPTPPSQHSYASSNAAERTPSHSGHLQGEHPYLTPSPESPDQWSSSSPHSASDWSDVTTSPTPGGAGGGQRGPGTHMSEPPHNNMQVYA
In assay [6] the target is Pro-neuregulin-1, membrane-bound isoform (Homo sapiens) (UniProt Q02297). Briefly: small molecules binding neuregulin-1 protein – biochemical, small-molecule microarray, fluorescence 635/667, psychiatric disease protein project, primary screen (AID 1075).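 Note: score combines 667 nm spot fluorescence with signal to noise.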 Particulars: NRG1 binding, 635 nm fluorescence, higher = more signal.
Chain of Pro-neuregulin-1, membrane-bound isoform (Homo sapiens) (Q02297 whole entry, looked up, the tested form may be a part, canonical isoform): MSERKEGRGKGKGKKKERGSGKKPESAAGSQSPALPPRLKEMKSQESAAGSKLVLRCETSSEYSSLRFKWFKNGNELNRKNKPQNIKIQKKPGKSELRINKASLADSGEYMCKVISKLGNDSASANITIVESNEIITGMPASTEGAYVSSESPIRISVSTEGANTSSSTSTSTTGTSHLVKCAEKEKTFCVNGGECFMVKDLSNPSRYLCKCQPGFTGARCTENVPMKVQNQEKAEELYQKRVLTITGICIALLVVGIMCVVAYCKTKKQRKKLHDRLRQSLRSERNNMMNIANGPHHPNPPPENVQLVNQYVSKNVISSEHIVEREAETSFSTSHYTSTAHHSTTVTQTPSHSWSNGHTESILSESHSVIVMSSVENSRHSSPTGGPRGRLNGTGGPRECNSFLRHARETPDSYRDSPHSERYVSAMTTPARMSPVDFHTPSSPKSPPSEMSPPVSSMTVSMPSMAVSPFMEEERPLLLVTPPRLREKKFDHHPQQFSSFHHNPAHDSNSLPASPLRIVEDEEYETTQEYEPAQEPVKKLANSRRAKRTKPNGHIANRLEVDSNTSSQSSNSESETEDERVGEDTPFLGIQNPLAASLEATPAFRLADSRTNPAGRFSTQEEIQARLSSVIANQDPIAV
Assay [7] relates to Neuregulin-1 EGF-like domain. Nature of the assay: small molecules binding NRG1 EGF domain – biochemical, small-molecule microarray, 635 nm fluorescence, primary screen (AID 1081).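 Note: binding of the protein to compounds printed on small-molecule microarray slides.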 Particulars: higher = more signal.
A short description of assay [8]: FRG1 expression reporter modulators in myotubes – cell-based, C2C12 myotubes, firefly/Renilla luciferase, luminescence, FRG1 inhibition for FSHD, primary screen (AID 1084). Particulars: FRG1 promoter luciferase, higher = more signal, called active from +8 up or from −8 down.
A short description of assay [9]: small molecules captured by biotinylated probe aFST – biochemical, small-molecule microarray, fluorescence 635/667, stem cell growth factor project, primary screen (AID 1086).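 Note: score merges 667 nm fluorescence with signal-to-noise of each printed compound spot.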 Particulars: higher = more signal.
A short description of assay [10]: binders of probe aHhip on microarray, primary screen, stem cell growth factor project, biochemical, small-molecule microarray, fluorescence 635/667 (AID 1087).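 Note: score merges spot fluorescence at 667nm with spot signal to noise ratio.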 Particulars: higher = more signal.
In assay [11] the test system is PRMT1 (protein arginine N-methyltransferase 1). Briefly: small molecules binding arginine methyltransferase PRMT1 – biochemical, small-molecule microarray, 635 nm fluorescence, primary screen (AID 1088).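 Note: binding of Prmt1 protein to compounds spotted on small-molecule microarray slides.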 Particulars: higher = more signal.
Assay [12] is described as follows: growth effects on S. cerevisiae YJM789 – YJM789 clinical isolate, OD600, 24 h, basal, primary screen (AID 1089).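 Note: growth of clinical yeast isolate S. cerevisiae YJM 789 seeded 1000 cells per well; test concentration not given here.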 Particulars: higher = more signal, called active from +8 up or from −8 down.
The nature of assay [13]: S. pombe growth modifiers, basal conditions – strain 972, OD600, 24 h, no modulator, primary screen (AID 1090).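 Note: basal condition with compound alone and no growth modifier present; test concentration not given here.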 Particulars: S. pombe 972 growth, higher = more signal, called active from +8 up or from −8 down.
Assay [14] can be described thus: budding yeast growth modifiers under rapamycin – strain BY4716, OD600, 96 h, primary screen (AID 1091). Note: test concentration not given here. Particulars: S. cerevisiae BY4716 + rapamycin, higher = more signal, called active from +8 up or from −8 down.
Assay [15] has as its target Torsin-1A-interacting protein 2 (Homo sapiens) (UniProt Q8NFQ8). Briefly: small molecules binding lysate-expressed LULL1 – cell lysate, human LULL1 lysate, 635/667 nm fluorescence, primary screen (AID 1092).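 Note: probe is lysate of COS7 cells overexpressing human LULL1; score merges per-feature 667 nm fluorescence with signal-to-noise.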 Particulars: small-molecule microarray, hLULL1 lysate binding, 635 nm fluorescence; higher = more signal.
Assay [16] can be described thus: optical density change of DRC41 E. coli – strain DRC41, OD650, 24 h, E. coli filamentation project, primary screen (AID 1093).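 Note: MC1000 strain lacking acrAB efflux and sulA so SOS filamentation is blocked; test concentration not given here.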 Particulars: E. coli DRC41 growth, higher = more signal, called active from +8 up or from −8 down.
A short description of assay [17]: probe aLefty2 binding to arrayed compounds – biochemical, biotinylated probe, 635/667 nm fluorescence, primary screen (AID 1094).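 Note: score merges spot fluorescence near 667 nm with spot signal-to-noise ratio.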 Particulars: small-molecule microarray, higher = more signal.
Assay [18] deals with Noggin (protein binding on small-molecule microarray). Briefly: small molecules binding Noggin protein – biochemical, 635/667 nm fluorescence, primary screen (AID 1095).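 Note: score merges 667 nm feature fluorescence with signal to noise over triplicate slides.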 Particulars: 635 nm fluorescence, higher = more signal.
For assay [19], the target named is Neurogenic locus notch homolog protein 3 (Homo sapiens) (UniProt Q9UM47). Nature of the assay: small molecules binding NOTCH3 protein – biochemical, 635/667 nm fluorescence, primary screen (AID 1096). Particulars: small-molecule microarray, 635 nm fluorescence, higher = more signal.
Assay [20] can be described thus: probe aEGFR binding to arrayed compounds – biochemical, biotinylated probe, 635/667 nm fluorescence, primary screen (AID 1097).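 Note: probe is a biotinylated anti-EGFR antibody binding compounds printed on slides; score combines fluorescence near 667 nm and signal to noise of each spot.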 Particulars: small-molecule microarray, higher = more signal.

Chain of Torsin-1A-interacting protein 2 (Homo sapiens) (Q8NFQ8 whole entry, looked up): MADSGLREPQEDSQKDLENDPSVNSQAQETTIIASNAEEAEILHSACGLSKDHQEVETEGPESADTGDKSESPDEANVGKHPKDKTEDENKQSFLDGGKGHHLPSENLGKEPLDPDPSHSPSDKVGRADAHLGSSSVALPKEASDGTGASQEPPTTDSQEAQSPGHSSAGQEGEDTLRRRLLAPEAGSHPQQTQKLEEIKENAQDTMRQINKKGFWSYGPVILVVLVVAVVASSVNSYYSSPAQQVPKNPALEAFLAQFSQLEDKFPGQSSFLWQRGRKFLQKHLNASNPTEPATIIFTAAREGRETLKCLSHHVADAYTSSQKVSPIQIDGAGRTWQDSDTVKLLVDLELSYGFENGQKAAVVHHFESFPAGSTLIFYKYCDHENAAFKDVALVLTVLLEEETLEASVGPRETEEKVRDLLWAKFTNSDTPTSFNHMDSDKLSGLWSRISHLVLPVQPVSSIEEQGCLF

Regarding `COc1ccc(C#Cc2ccc3c(c2)[C@]2(C(=O)N3)[C@H](c3ccc(OCCO)cc3)N3[C@H](c4ccccc4)[C@H](c4ccccc4)OC(=O)[C@H]3[C@@H]2C(=O)O)cc1`, the composite z-score was -0.302 in assay [1]; 0.478 in [2]; 0.0296 in assay [3]; 1.12 in assay [4]; 1.34 in assay [5]; 0.343 in assay [6]. In addition, the composite z-score in assay [7] is 1.25; in assay [9] it was 0.29; in [10], -0.0454; in [11], 1.54; in assay [15], 3.21; in assay [17] it was -0.232. In addition, the composite z-score in assay [18] turned out to be 1.29; in assay [19], 1.04; in assay [20], 0.0649. Besides, the z-score is 0.373 (inactive) in assay [8]; 2.83 (inactive) in assay [12]; 0.685 (inactive) in [13]; 1.4 (inactive) in assay [14]; 2.57 (inactive) in assay [16].

`COCCOC(=O)N1C(=O)[C@@]2(c3cc(C#CC4(O)CCCCCC4)ccc31)[C@H](c1ccc(OCCO)cc1)N1[C@H](c3ccccc3)[C@H](c3ccccc3)OC(=O)[C@H]1[C@@H]2C(N)=O`: the composite z-score in [1] is -0.392; in [2], 0.96; in assay [3] it was 0.014; in assay [4] it was 1.05; in [5] it was 0.96; in [6], 1.32. In addition, the composite z-score in assay [7] was 1.14; in assay [9], 0.48; in assay [10] it was -0.0645; in assay [11] it was 1.53; in assay [15], 1.67; in assay [17] it was 0.0494. For the same molecule, the values for the composite z-score in assay [18], in assay [19] and in assay [20] were 1.52, 1.06 and -0.013, respectively. For the same molecule, the z-score is 0.11 (inactive) in [8]; 1.29 (inactive) in assay [12]; 0.926 (inactive) in [13]; 4.69 (inactive) in assay [14]; 0.257 (inactive) in assay [16].

Consider `O=C1NC(=O)C2C1C=CC(C(O)c1cccc(O)c1)N2Nc1ccc(Cl)cc1Cl` (stereo not given), for which the composite z-score was 0.312 in assay [1]; 0.0528 in [2]; -0.161 in assay [3]; 0.0569 in assay [4]; 1.09 in assay [5]; 1.08 in assay [6]. Also, the composite z-score in [7] is 0.275; in assay [9], 0.259; in assay [10] it was -0.272; in assay [11], -1.24; in assay [15] it was 0.991; in assay [17] it was 0.0893. For the same molecule, the composite z-score was 0.115 in [18], -0.207 in [19] and 0.012 in assay [20]. The z-score in assay [8] was 0.203 (inactive); in assay [12] it was -0.927 (inactive); in [13], 0.765 (inactive); in assay [14], 0.668 (inactive); in assay [16], -2.08 (inactive).

Regarding `C=CCOC(=O)[C@H]1[C@@H]2C(=O)O[C@@H](c3ccccc3)[C@@H](c3ccccc3)N2[C@@H](c2ccc(OCCOC(=O)[C@@H]3C[C@@H]4C(=O)N[C@@H](Cc5ccccc5)C(=O)N4[C@@H]3c3ccc(O)cc3)cc2)[C@]12C(=O)Nc1ccccc12`, the composite z-score in assay [1] was -0.372; in assay [2], 0.268; in assay [3] it was -0.0713; in assay [4] it was 0.278; in assay [5], 0.217; in assay [6], 0.403. Moreover, the composite z-score in [7] is 1.21; in assay [9] it was -0.121; in assay [10], -0.0645; in [11], 1.55; in [15], 2.13; in [17], -0.151. Moreover, the composite z-score was 1.65 in [18], 0.758 in [19] and -0.0929 in assay [20]. Moreover, the z-score is 0.503 (inactive) in assay [8]; 0.455 (inactive) in [12]; -0.113 (inactive) in assay [13]; 3.75 (inactive) in assay [14]; 0.0664 (inactive) in assay [16].

With `CCCCC(=C=CC[C@@H](O)c1cccc(OCCO)c1)C[C@@H](O)COCc1ccccc1`, the composite z-score in assay [1] is -0.407; in assay [2] it was -0.323; in assay [3], -0.174; in assay [4], 0.211; in [5] it was -0.546; in [6], 0.679. Besides, the composite z-score in assay [7] was -0.0821; in assay [9] it was -0.336; in assay [10], 0.0053; in assay [11], 0.554; in [15] it was 0.866; in assay [17], -0.274. Further, the composite z-score in [18] was -0.0311; in assay [19], -0.184; in assay [20] it was -0.188. Moreover, the z-score in assay [8] is -2.47 (inactive); in assay [12], -0.59 (inactive); in assay [13], -1.95 (inactive); in assay [14] it was -0.601 (inactive); in assay [16], 1.84 (inactive).
